Source: publication PMC5700166

Assays:
Test in all cases: protein-binding microarray (PBM); PBM: ~300 nM protein, 6 mM HEPES pH 7.8, 80 mM KCl, 0.5 mM EDTA, 0.5 mM EGTA, 6% glycerol, 35 ng/ul poly-dIdC, 1% milk, 1 h, room temperature; Ap Aiptasia and Nv Nematostella (sea anemones) / Co Capsaspora / Aq Amphimedon (sponge) / Dm Drosophila / Hu human; RHD is the Rel homology domain; high values mean tight binding
Conditions in all cases: dsDNA, one strand shown
GST-Ap-NF-kB RHD = target: T1, GST-Ap-NF-kB RHD (Exaiptasia pallida (Aiptasia), UniProt A0A913YAJ5 2-422)
T1 sequence: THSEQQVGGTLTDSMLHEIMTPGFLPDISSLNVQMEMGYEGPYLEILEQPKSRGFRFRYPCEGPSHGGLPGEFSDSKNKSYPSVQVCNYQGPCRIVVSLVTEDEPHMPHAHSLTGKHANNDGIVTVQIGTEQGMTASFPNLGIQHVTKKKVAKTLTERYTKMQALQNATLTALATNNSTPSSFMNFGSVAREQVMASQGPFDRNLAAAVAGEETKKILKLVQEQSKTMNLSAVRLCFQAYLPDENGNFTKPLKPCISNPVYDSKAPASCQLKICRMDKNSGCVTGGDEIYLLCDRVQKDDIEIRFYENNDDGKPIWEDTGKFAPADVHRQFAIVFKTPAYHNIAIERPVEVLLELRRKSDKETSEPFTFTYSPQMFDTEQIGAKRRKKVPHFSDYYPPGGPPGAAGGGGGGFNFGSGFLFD

[1] = target: T2, GST-Nv-NF-kB (Cys allele) (Nematostella vectensis, UniProt E5G601 2-411)
T2 sequence: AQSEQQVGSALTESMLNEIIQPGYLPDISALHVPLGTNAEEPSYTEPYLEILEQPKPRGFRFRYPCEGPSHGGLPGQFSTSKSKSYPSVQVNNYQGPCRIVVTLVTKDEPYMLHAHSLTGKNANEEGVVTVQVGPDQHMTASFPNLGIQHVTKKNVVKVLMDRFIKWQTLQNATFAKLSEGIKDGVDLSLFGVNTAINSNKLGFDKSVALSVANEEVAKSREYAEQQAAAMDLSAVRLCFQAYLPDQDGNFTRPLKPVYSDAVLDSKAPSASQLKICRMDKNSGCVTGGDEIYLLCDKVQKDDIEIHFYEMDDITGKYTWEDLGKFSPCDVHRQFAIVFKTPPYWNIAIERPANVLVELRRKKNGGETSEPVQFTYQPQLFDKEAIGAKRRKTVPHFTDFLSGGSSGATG

GST-Co-NF-kB = target: T3, GST-Co-NF-kB (Capsaspora owczarzaki, UniProt F1ARL5 200-546)
T3 sequence: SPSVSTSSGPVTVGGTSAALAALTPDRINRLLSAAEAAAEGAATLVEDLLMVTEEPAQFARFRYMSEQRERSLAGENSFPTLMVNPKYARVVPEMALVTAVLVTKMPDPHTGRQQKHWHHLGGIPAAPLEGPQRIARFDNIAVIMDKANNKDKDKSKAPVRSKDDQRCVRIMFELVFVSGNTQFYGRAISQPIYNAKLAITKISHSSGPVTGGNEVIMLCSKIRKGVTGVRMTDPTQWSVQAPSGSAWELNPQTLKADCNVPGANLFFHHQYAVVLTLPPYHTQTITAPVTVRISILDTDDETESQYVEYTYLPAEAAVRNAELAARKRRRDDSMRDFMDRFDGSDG

GST-Dm-Relish = target: T4, GST-Dm-Relish (Drosophila melanogaster, UniProt Q94527 99-473)
T4 sequence: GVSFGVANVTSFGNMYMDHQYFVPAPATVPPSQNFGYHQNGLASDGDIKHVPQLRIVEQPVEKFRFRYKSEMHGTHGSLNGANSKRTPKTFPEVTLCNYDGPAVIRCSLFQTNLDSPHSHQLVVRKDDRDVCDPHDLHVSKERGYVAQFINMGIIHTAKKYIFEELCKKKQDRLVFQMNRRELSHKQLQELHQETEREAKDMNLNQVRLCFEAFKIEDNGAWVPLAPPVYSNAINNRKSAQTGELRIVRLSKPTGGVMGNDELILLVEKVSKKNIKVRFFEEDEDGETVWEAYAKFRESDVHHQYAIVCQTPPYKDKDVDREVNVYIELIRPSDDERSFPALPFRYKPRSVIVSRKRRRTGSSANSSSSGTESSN

GST-Aq-NF-kB = target: T5, GST-Aq-NF-kB (Amphimedon queenslandica, UniProt A9Y5G7 2-389)
T5 sequence: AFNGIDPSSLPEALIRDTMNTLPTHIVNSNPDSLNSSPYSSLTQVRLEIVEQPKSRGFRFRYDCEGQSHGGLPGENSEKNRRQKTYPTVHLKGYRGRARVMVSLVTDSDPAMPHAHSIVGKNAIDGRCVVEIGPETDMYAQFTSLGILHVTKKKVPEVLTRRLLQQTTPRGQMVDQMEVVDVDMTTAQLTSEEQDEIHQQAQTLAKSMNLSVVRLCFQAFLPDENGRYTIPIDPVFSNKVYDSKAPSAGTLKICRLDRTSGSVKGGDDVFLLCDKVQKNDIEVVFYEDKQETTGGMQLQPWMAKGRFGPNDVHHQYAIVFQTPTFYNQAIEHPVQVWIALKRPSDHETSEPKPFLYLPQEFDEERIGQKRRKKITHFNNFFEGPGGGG

Row | Sequence | binding signal (GST-Ap-NF-kB RHD) [z-score] | binding signal [1] [z-score] | binding signal (GST-Co-NF-kB) [z-score] | binding signal (GST-Dm-Relish) [z-score] | binding signal (GST-Aq-NF-kB) [z-score]
1 | CCGATTAACATCAGGGGGTAATATGATGTTAATCGGGTCTTGATTCGCTTGACGCTGCTG | 4.99 | 4.47 | 6.77 | 2.66 | 4.45
2 | CCGATTAACATCAAGTCCCCCAATGATGTTAATCGGGTCTTGATTCGCTTGACGCTGCTG | 4.26 | 3.66 | 3.84 | 2.8 | 3.76
3 | CCGATTAACATCAATTGCCCCCCTGATGTTAATCGGGTCTTGATTCGCTTGACGCTGCTG | 4.5 | 2.81 | 5.24 | 3.87 | 4.63
4 | CCGATTAACATCAAGCGTTCCCCTGATGTTAATCGGGTCTTGATTCGCTTGACGCTGCTG | 5.35 | 5.36 | 4.53 | 3.82 | 4.01
5 | CCGATTAACATCAGGGAAACTCATGATGTTAATCGGGTCTTGATTCGCTTGACGCTGCTG | 3.29 | 4.53 | 3.68 | 1.31 | 4.27
6 | CCGATTAACATCAAGGGGGGAGATGATGTTAATCGGGTCTTGATTCGCTTGACGCTGCTG | 5.84 | 5.1 | 6.56 | 2.93 | 4.98
7 | CCGATTAACATCAGGAAGGCCCCTGATGTTAATCGGGTCTTGATTCGCTTGACGCTGCTG | 2.9 | 2.69 |  | 4.9 | 5.3
8 | CCGATTAACATCAAATTCCCACTTGATGTTAATCGGGTCTTGATTCGCTTGACGCTGCTG | 2.15 | 4.13 | 2.26 | 4.38 | 2.47
9 | CCGATTAACATCAGGAGAATCCCTGATGTTAATCGGGTCTTGATTCGCTTGACGCTGCTG | 2.6 | 3.24 |  | 4.39 | 5.52
10 | CCGATTAACATCAGGGAATGCACTGATGTTAATCGGGTCTTGATTCGCTTGACGCTGCTG | 1.84 | 3.18 | 1.11 | 5.07 | 4.84
11 | CCGATTAACATCAGGAATCACCCTGATGTTAATCGGGTCTTGATTCGCTTGACGCTGCTG | 2.46 | 2.05 |  | 7.17 | 4.82
12 | CCGATTAACATCAACTAATTCCCTGATGTTAATCGGGTCTTGATTCGCTTGACGCTGCTG | 2.18 | 4.19 | 3.13 | 1.91 | 3.44
13 | CCGATTAACATCAAGTACCCCCCTGATGTTAATCGGGTCTTGATTCGCTTGACGCTGCTG | 5.57 | 3.68 | 4.81 | 4.13 | 3.99
14 | CCGATTAACATCAGGTAATCACCTGATGTTAATCGGGTCTTGATTCGCTTGACGCTGCTG | 1.18 | 2.2 |  | 5.6 | 4.04
15 | CCGATTAACATCACGGGGGGGACTGATGTTAATCGGGTCTTGATTCGCTTGACGCTGCTG | 5.94 | 4.86 | 7.62 | 4.51 | 5.17
16 | CCGATTAACATCAGGAAGACCCCTGATGTTAATCGGGTCTTGATTCGCTTGACGCTGCTG | 3.9 | 3.08 |  | 3.8 | 5.31
17 | CCGATTAACATCAAAATTCCCAATGATGTTAATCGGGTCTTGATTCGCTTGACGCTGCTG | 3.1 | 4.95 | 4.01 | 5.17 | 4.03

Row | Sequence | binding signal (GST-Ap-NF-kB RHD) [z-score] | binding signal [1] [z-score] | binding signal (GST-Co-NF-kB) [z-score] | binding signal (GST-Dm-Relish) [z-score] | binding signal (GST-Aq-NF-kB) [z-score]
18 | CCGATTAACATCAGGGGGTACACTGATGTTAATCGGGTCTTGATTCGCTTGACGCTGCTG | 4.19 | 2.66 | 4.33 | 3.21 | 3.31
19 | CCGATTAACATCAGGGTTTTCCATGATGTTAATCGGGTCTTGATTCGCTTGACGCTGCTG | 2.55 | 2.18 |  | 5.27 | 4.33
20 | CCGATTAACATCAGGAATTACCATGATGTTAATCGGGTCTTGATTCGCTTGACGCTGCTG | 1.03 | 1.38 |  | 4.62 | 3
21 | CCGATTAACATCAGGGAATTCGATGATGTTAATCGGGTCTTGATTCGCTTGACGCTGCTG | 3.01 | 3.99 | 2.25 | 1.66 | 3.01
22 | CCGATTAACATCAAAAAAGACCCTGATGTTAATCGGGTCTTGATTCGCTTGACGCTGCTG | 2.93 | 5.44 |  | 6.91 | 6.04
23 | CCGATTAACATCAGGGTATTCCATGATGTTAATCGGGTCTTGATTCGCTTGACGCTGCTG | 3.89 | 4.62 | 1.19 | 5.81 | 4.83
24 | CCGATTAACATCAGGTACTTCCATGATGTTAATCGGGTCTTGATTCGCTTGACGCTGCTG | 2.51 | 2.6 |  | 5.93 | 2.23
25 | CCGATTAACATCAAAAAAAGTCCTGATGTTAATCGGGTCTTGATTCGCTTGACGCTGCTG | 1.18 | 1.72 |  | 5.69 | 4.05
26 | CCGATTAACATCAGGGACAGCCCTGATGTTAATCGGGTCTTGATTCGCTTGACGCTGCTG | 3.43 | 4.69 |  | 2.23 | 6.35
27 | CCGATTAACATCACGGGACATACTGATGTTAATCGGGTCTTGATTCGCTTGACGCTGCTG | 1.83 | 1.3 |  | 1.8 | 2.17
28 | CCGATTAACATCAGGACAATCCCTGATGTTAATCGGGTCTTGATTCGCTTGACGCTGCTG | 2.22 | 2.68 |  | 2.5 | 5.09
29 | CCGATTAACATCACGGGGTTGCCTGATGTTAATCGGGTCTTGATTCGCTTGACGCTGCTG | 1.46 | 1.02 | 1.38 | 2.5 | 2.2
30 | CCGATTAACATCAGGGGAATGACTGATGTTAATCGGGTCTTGATTCGCTTGACGCTGCTG | 5.81 | 6.43 | 3.9 | 5.22 | 5.09
31 | CCGATTAACATCAGGGACCGCCCTGATGTTAATCGGGTCTTGATTCGCTTGACGCTGCTG | 4.16 | 3.55 |  | 1.91 | 6.48
32 | CCGATTAACATCAGAAATCCCGATGATGTTAATCGGGTCTTGATTCGCTTGACGCTGCTG | 3.14 | 2.98 |  | 3.98 | 2.24
33 | CCGATTAACATCAGGGGATCTACTGATGTTAATCGGGTCTTGATTCGCTTGACGCTGCTG | 5.31 | 4.68 | 1.96 | 9.02 | 5.74
